# According to the supplement of paper PMC9694430:
# Legend:
# Experiment in all cases: thermal shift delta Tm vs DMSO control; higher = stronger stabilization (binding)
# Details in all cases: 12.5 µM; protein concentration 2 µM
# LOC_OS01G57100-cb003 = system: LOC_OS01G57100-cb003
# How it was run: (§1)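 Thermal shift values come from differential scanning fluorimetry on purified rice kinase domains made in E. coli, with melting temperatures obtained from Boltzmann fits. Samples of 19.5 μl held 2 μM kinase, 100 mM potassium phosphate pH 7.5, 150 mM NaCl, 10% glycerol, 5 × SYPRO Orange and compound in DMSO, and were heated from 25°C to 95°C at 0.05°C/s. Each shift is a triplicate mean relative to the DMSO-only protein sample.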
# LOC_OS01G60330-cb001 = system: LOC_OS01G60330-cb001
# How it was run: as §1
# LOC_OS01G60700-cb002 = system: LOC_OS01G60700-cb002
# How it was run: as §1
# LOC_OS01G63280-cb003 = system: LOC_OS01G63280-cb003
# How it was run: as §1
# LOC_OS01G67340-cb003 = system: LOC_OS01G67340-cb003
# How it was run: as §1
# LOC_OS01G70970-cb002 = system: LOC_OS01G70970-cb002
# How it was run: as §1
# LOC_OS02G07810-cb001 = system: LOC_OS02G07810-cb001
# How it was run: as §1
# LOC_OS02G08530-cb003 = system: LOC_OS02G08530-cb003
# How it was run: as §1
# LOC_OS02G14120-cb001 = system: LOC_OS02G14120-cb001
# How it was run: as §1
# LOC_OS02G17970-cb001 = system: LOC_OS02G17970-cb001
# How it was run: as §1
# LOC_OS02G45750-cb003 = system: LOC_OS02G45750-cb003
# How it was run: as §1
# LOC_OS02G54510-cb004 = system: LOC_OS02G54510-cb004
# How it was run: as §1
# LOC_OS03G04050-cb001 = system: LOC_OS03G04050-cb001
# How it was run: as §1
# LOC_OS03G12390-cb001 = system: LOC_OS03G12390-cb001
# How it was run: as §1
# LOC_OS03G27990-cb004 = system: LOC_OS03G27990-cb004
# How it was run: as §1
# LOC_OS03G50450-cb001 = system: LOC_OS03G50450-cb001
# How it was run: as §1
# LOC_OS03G50810-cb003 = system: LOC_OS03G50810-cb003
# How it was run: as §1
# LOC_OS04G35114-cb001 = system: LOC_OS04G35114-cb001
# How it was run: as §1
# LOC_OS04G38480-cb003 = system: T1, LOC_OS04G38480-cb003
# T1 sequence (whole entry): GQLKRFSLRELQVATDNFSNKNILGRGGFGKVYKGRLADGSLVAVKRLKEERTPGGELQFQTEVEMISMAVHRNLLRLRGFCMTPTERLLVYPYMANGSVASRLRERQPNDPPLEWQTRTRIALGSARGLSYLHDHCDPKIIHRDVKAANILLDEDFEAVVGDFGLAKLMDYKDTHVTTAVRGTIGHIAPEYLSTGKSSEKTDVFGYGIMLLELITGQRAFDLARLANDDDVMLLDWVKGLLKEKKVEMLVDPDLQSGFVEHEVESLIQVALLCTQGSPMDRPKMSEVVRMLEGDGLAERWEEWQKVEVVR
# How it was run: as §1
# LOC_OS04G41100-cb001 = system: T2, LOC_OS04G41100-cb001
# T2 sequence (whole entry): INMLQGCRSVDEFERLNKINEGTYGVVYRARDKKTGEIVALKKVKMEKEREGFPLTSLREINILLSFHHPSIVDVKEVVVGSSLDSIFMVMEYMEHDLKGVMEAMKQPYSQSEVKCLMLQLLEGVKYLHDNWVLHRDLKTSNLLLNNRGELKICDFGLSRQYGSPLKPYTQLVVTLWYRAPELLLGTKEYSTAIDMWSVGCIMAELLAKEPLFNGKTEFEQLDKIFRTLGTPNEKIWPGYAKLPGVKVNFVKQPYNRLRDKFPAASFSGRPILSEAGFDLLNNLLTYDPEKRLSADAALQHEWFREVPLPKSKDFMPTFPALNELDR
# How it was run: as §1
# 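Also: purified Escherichia coli-expressed rice kinase domain construct.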
Structure (SMILES),thermal shift delta Tm (LOC_OS01G57100-cb003) [°C],thermal shift delta Tm (LOC_OS01G60330-cb001) [°C],thermal shift delta Tm (LOC_OS01G60700-cb002) [°C],thermal shift delta Tm (LOC_OS01G63280-cb003) [°C],thermal shift delta Tm (LOC_OS01G67340-cb003) [°C],thermal shift delta Tm (LOC_OS01G70970-cb002) [°C],thermal shift delta Tm (LOC_OS02G07810-cb001) [°C],thermal shift delta Tm (LOC_OS02G08530-cb003) [°C],thermal shift delta Tm (LOC_OS02G14120-cb001) [°C],thermal shift delta Tm (LOC_OS02G17970-cb001) [°C],thermal shift delta Tm (LOC_OS02G45750-cb003) [°C],thermal shift delta Tm (LOC_OS02G54510-cb004) [°C],thermal shift delta Tm (LOC_OS03G04050-cb001) [°C],thermal shift delta Tm (LOC_OS03G12390-cb001) [°C],thermal shift delta Tm (LOC_OS03G27990-cb004) [°C],thermal shift delta Tm (LOC_OS03G50450-cb001) [°C],thermal shift delta Tm (LOC_OS03G50810-cb003) [°C],thermal shift delta Tm (LOC_OS04G35114-cb001) [°C],thermal shift delta Tm (LOC_OS04G38480-cb003) [°C],thermal shift delta Tm (LOC_OS04G41100-cb001) [°C]
CN(C)CCCn1cc(C2=C(c3c[nH]c4ccccc34)C(=O)NC2=O)c2ccccc21,0.59,1.19,0.85,0.38,0.56,0.73,0.35,0.74,0.09,0.48,0.99,0.36,0.65,0.12,0.5,1.02,0.83,1.37,-0.32,0.65
CC[C@@](C)(Nc1ccnc(-c2c[nH]c3ncccc23)n1)C(=O)NCC(F)(F)F [Decernotinib (VX-509)],2.18,0.73,0.67,0.95,0.62,0.36,0.36,0.65,5.49,0.86,1.82,0.32,0.47,0.52,0.33,0.54,1.35,1.32,3.52,0.25
CC1(COc2ccc3c(c2)ncn3-c2ccc3cccc(N4CCC(N)CC4)c3n2)COC1,1.84,0.86,0.41,0.93,3.44,7.9,0.2,3.47,11.5,0.58,16.4,0.52,0.13,1.74,7.81,0.06,8.62,9.74,3.29,0.23
Fc1ccc2[nH]ccc2c1-c1nc(N2CCOCC2)c2sc(CN3CCN(CC4CC4)CC3)cc2n1,1.16,0.82,1.22,0.86,0.95,0.31,0.15,0.45,0.72,0.68,0,-0.03,0.21,0.01,0,-0.17,1.38,0.63,0.91,0.18
CNC(=O)c1ccc(-c2cnc3ncc(Cc4ccc5ncccc5c4)n3n2)cc1F,0.49,-0.8,0.39,0.07,0.32,-0.18,0.83,0.3,-0.02,0.26,0.61,0.23,0.48,-0.1,0.21,0.36,0.27,0.19,2.02,0.27
O=c1ncn2nc(Sc3ccc(F)cc3F)ccc2c1-c1c(Cl)cccc1Cl,1.7,0.91,0.86,0.47,-0.29,0.12,0.79,0.67,0.31,0.56,0.54,-0.07,0.23,0.07,-0.01,0.15,0.34,0.66,1.17,0.55
OCCn1cc(-c2cnc3nnn(Cc4ccc5ncccc5c4)c3n2)cn1,0.41,0.74,0.46,0.3,-0.64,0.28,0.2,0.45,-0.27,0.49,0.63,0.54,0.84,-0.07,0.33,0.8,0.22,0.87,-0.51,0.57
O=C(NCCO)c1cccc(-c2cc(Nc3ccc(OC(F)(F)F)cc3)ncn2)c1,1.41,0.68,0.09,0.31,0.88,0.38,0.33,0.44,-0.05,0.95,-1.95,0.81,0.63,-0.13,0.4,0.68,0.15,0.49,0.52,0.56
CCOc1ccn(-c2ccc(F)cc2)c(=O)c1C(=O)Nc1ccc(Oc2ccnc(N)c2Cl)c(F)c1,1.62,0.89,0.32,6.59,0.42,0.37,1.56,1.41,4.74,1.32,1.27,0.13,0.16,0.96,0.05,0.3,0.47,1.17,1.53,2.01
O=C1NC(=O)C(c2ccccc2[N+](=O)[O-])=C1Nc1ccc(O)c(Cl)c1,2.1,0.17,1.88,0.02,0.79,0.12,1.72,1.16,-1.08,1.06,1.34,0.07,0.14,2.25,0.15,-0.05,0.88,1.02,2.72,0.23
C=CC(=O)N1CC[C@@H](Oc2nc(Nc3ccc(N4CCC(N5CCN(C)CC5)CC4)cc3)c(C(N)=O)nc2CC)C1 [Naquotinib(ASP8273)],0.96,9.41,0.02,0.22,1.05,5.67,-0.78,4.36,8.5,0.57,0,3.07,0.21,9.13,5.37,4.82,5.96,8.09,3.19,0.5
O=C(O)c1ccc(-c2c[nH]c3ncc(-c4ccccc4)cc23)cc1C1CCCC1,1.09,-0.77,-3.79,2.57,4.86,6.62,0.4,4.81,10.7,-1.49,1.28,0.31,0.69,0.39,0.6,1.12,0.8,2.01,4.2,0.44
COc1cc(OC)cc(-c2cc3cnc(N)nc3nc2NC(=O)NC(C)(C)C)c1,1.18,0.3,0.16,0.24,-0.11,0.35,-0.88,0.52,0.72,-0.49,0.88,0.19,0.34,0.31,0.16,0.18,0.24,0,0.52,0.39
